For assay [1], the target named is Bromodomain-containing protein 4 (Homo sapiens) (UniProt O60885). The conditions noted are these: Compound concentration 20.0 uM, Protein concentration 2.0 uM, Result type QC Liability.
Assay [2] has as its target T1, Transcription intermediary factor 1-alpha (Homo sapiens) (UniProt O15164).
T1 sequence (whole entry): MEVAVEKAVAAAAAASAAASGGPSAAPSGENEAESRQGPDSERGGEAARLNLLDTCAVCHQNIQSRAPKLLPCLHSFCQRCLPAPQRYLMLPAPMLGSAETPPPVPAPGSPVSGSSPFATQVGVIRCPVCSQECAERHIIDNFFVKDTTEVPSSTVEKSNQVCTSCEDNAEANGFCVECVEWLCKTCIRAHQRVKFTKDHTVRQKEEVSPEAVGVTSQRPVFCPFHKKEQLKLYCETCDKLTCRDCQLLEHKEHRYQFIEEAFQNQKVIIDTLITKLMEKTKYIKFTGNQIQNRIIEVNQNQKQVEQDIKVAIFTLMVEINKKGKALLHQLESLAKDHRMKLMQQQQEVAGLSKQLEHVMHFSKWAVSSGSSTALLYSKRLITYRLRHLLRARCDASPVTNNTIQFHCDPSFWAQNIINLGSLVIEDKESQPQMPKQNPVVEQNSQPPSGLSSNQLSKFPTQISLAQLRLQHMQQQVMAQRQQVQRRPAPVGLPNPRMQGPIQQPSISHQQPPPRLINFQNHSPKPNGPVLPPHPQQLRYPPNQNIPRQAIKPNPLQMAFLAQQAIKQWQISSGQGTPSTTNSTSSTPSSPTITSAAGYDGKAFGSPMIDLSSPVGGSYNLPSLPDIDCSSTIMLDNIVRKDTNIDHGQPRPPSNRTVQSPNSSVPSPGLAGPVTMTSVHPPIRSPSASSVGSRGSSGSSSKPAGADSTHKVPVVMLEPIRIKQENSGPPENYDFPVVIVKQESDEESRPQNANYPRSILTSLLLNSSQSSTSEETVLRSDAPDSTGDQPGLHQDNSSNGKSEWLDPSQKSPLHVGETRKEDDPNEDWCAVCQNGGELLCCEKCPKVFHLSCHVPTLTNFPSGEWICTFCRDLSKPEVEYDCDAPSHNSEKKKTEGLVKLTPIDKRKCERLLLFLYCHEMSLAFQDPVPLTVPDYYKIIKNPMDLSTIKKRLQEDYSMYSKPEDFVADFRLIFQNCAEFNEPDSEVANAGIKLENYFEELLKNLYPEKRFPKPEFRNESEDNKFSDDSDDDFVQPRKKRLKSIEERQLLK
The conditions noted are these: Compound concentration 20.0 uM, Protein concentration 2.0 uM, Result type QC Liability.

The structures appear in SMILES notation.

As for `Cc1cc(=O)n(C)c2cc(N3C(=O)CC[C@H](NS(=O)(=O)CC(C)C)[C@H]3c3ccc(Cl)cc3)ccc12`, the shift in melting temperature (ΔTm) (as a rule, the shift of the melting midpoint relative to a reference) in assay [1] is -3.01 °C; in assay [2], -3.49 °C.

As for `COC[C@@H](C)N[C@H]1CC[C@H](Nc2cc(-c3cccc(NCC4(C#N)CCOCC4)n3)c(Cl)cn2)CC1`, the thermal shift (ΔTm) in assay [1] is -0.6 °C; in assay [2], -3.05 °C.

As to `COc1cc2nc(-c3cc(F)ccc3O)nc(N[C@@H]3CNC[C@H]3C(C)(C)O)c2cc1OC`, the ΔTm in assay [1] is 1.15 °C; in assay [2], -1.27 °C.

For the compound `Cc1ccc(NC(=O)c2ccc3c(c2)OCCO3)cc1NC(=O)c1ccc2nc(OCCN3CCCC3)ccc2c1`, the ΔTm in assay [1] is -12.8 °C; in assay [2], -0.86 °C.

As for `CN1C(=O)Cc2ccc(-c3ccc(C[C@@H](C#N)NC(=O)[C@H]4N[C@@H]5CC[C@H]4C5)c(F)c3)cc21`, the ΔTm was 0.1 °C in assay [1] and 0.42 °C in assay [2].

As to `CC#CC(=O)N1CCN(c2nc(-c3ccc(Oc4ccccc4)cc3)c(C(N)=O)s2)CC1`, the values for the thermal shift (ΔTm) in assay [1] and in assay [2] were -3.96 °C and -3.1 °C, respectively.

As to `COc1cc(-c2nn([C@H]3CC[C@H](N4CCN(C(C)=O)CC4)CC3)c3ncnc(N)c23)ccc1NC(=O)c1cc2ccccc2n1C`, the thermal shift (ΔTm) is 0.13 °C in assay [1] and -0.55 °C in assay [2].

As for `CNC(=O)c1ccc2c(c1)NC(=O)/C2=C(\Nc1ccc(CN2CCCCC2)cc1)c1ccccc1`, the ΔTm in assay [1] is -3.03 °C; in assay [2], -3 °C.

Take `CNCc1ccc(-c2cc(-c3nc(-c4ccc(S(=O)(=O)C(C)C)cc4)cnc3N)on2)cc1`: the values for the shift in melting temperature (ΔTm) in assay [1] and in assay [2] were -2.54 °C and -0.96 °C, respectively.

Take `CC(=O)N1CCN([C@H]2CCC[C@@H](NC(=O)c3cc4c(F)ccc(C)c4[nH]3)C2)CC1`: the ΔTm in assay [1] was -1.7 °C; in assay [2] it was -1.5 °C.

With `COc1ccc(-c2c(-c3ccccc3)oc3ncnc(O[C@H](C)CCCCC(=O)O)c23)cc1`, the ΔTm is -0.98 °C in assay [1] and -1.53 °C in assay [2].

Regarding `CC(=O)Nc1c(F)cc(C(=O)N[C@H]2CC[C@H](O)CC2)cc1O[C@@H](C)c1ccccc1`, the ΔTm in assay [1] was -1.18 °C; in assay [2] it was -0.63 °C.

Turning to `Cc1nc2cccnc2n2c(-c3cc(C(C)(C)O)ncc3Cl)nnc12`, the ΔTm in assay [1] was -1.96 °C; in assay [2], -2.03 °C.

With `COc1cc2ncnc(Nc3cccc(O)c3)c2cc1OC`, the shift in melting temperature (ΔTm) in assay [1] was 0.18 °C; in assay [2] it was -0.88 °C.

On to `C=CC(=O)Nc1cccc(C)c1Nc1ncc2cc(-c3c(Cl)c(OC)cc(OC)c3Cl)ccc2n1`, for which the values for the ΔTm in assay [1] and in assay [2] were 0.13 °C and 0 °C, respectively.

Turning to `CC(C)(C)c1cc(NC(=O)c2csc(Nc3ccccn3)n2)no1`, the thermal shift (ΔTm) amounted to 1.16 °C in assay [1] and 1.12 °C in assay [2].

For `COc1ccc(C(F)(F)F)cc1NC(=O)Nc1ccc(Oc2cc(C)nc(N)n2)c2ccccc12`, the figures for the shift in melting temperature (ΔTm) in assay [1] and in assay [2] were -0.19 °C and -0.94 °C, respectively.

Regarding `Cn1cncc1-c1cn(-c2cccc(C(=O)Nc3cccc(C(F)(F)F)c3)c2)nn1`, the ΔTm in assay [1] is -2.66 °C; in assay [2], -0.32 °C.

Take `Cc1ccc2c(NS(=O)(=O)c3ccccc3Cl)cccc2c1Oc1ncccc1-c1ccnc(N[C@H]2CCCNC2)n1`: the ΔTm amounted to 0.99 °C in assay [1] and 1.37 °C in assay [2].

`Nc1ncnc2c1c(COc1cccc(Cl)c1)nn2C1CCOCC1`: the ΔTm was -0.35 °C in assay [1] and -2.38 °C in assay [2].

On to `CN(C)CCCNc1ccnc(Nc2cccc(Cl)c2)n1`, for which the ΔTm in assay [1] is -2.63 °C; in assay [2], -4.21 °C.

Turning to `O=C1Nc2ccc(C(=O)c3ccco3)cc2C1=Cc1cc(Cl)c(O)c(Cl)c1`, the thermal shift (ΔTm) is 0.79 °C in assay [1] and -3.45 °C in assay [2].

Take `COc1cc(F)ccc1-c1ncnc(Nc2cccc(C[S@](C)(=N)=O)c2)n1`: the shift in melting temperature (ΔTm) in assay [1] is 0.48 °C; in assay [2], -1.99 °C.

As to `CCCCCCC(Sc1nc(Cl)cc(NCc2ccc(-c3ccccc3)cc2)n1)C(=O)O` (centres undefined), the ΔTm is -1.48 °C in assay [1] and 0.51 °C in assay [2].

With `CNc1nc(-c2ccc3c(N)n[nH]c3c2)cc(N2C[C@@H](C(=O)NC3CCCCC3)CC[C@H]2C)n1`, the ΔTm in assay [1] was 0.26 °C; in assay [2], -2.05 °C.

With `CCc1ccc(-c2ncn(CC3(F)CCN(C)CC3)c2-c2ccnc3[nH]ccc23)nc1`, the ΔTm is -2.66 °C in assay [1] and -2.61 °C in assay [2].

Take `Cc1nn(C)c(COc2ccc(N3CCN(S(=O)(=O)N(C)C)CC3)cc2)c1-c1cccc2c(CCCOc3cccc4ccccc34)c(C(=O)O)n(CCN3CCOCC3)c12`: the ΔTm in assay [1] is -12.6 °C; in assay [2], -0.84 °C.

With `Fc1ccc(-c2nc(-c3c(F)cccc3F)[nH]c2-c2ccncc2)cc1`, the ΔTm was 0.95 °C in assay [1] and -2.15 °C in assay [2].

Take `CN(C)C(=O)Cn1cc(-c2nc([C@@](C)(c3ccc(-c4cnc(N)nc4)cc3)C3CC3)no2)cn1`: the ΔTm in assay [1] is -1.9 °C; in assay [2], 0.31 °C.

For the compound `O=C(Nc1ccc(OC(F)(F)Cl)cc1)c1cnc(N2CC[C@@H](O)C2)c(-c2cc[nH]n2)c1`, the thermal shift (ΔTm) was 0 °C in assay [1] and -3.05 °C in assay [2].

`COc1ccc(-c2cc3c(C)nc(N)nc3n([C@H]3CC[C@H](OCCO)CC3)c2=O)cn1`: the ΔTm in assay [1] was -0.11 °C; in assay [2] it was -2.05 °C.

With `CNc1ncc2cc(-c3ccc(-c4ncccc4F)cc3Cl)c(=O)n(C[C@H]3OC[C@H](N)CO3)c2n1`, the shift in melting temperature (ΔTm) in assay [1] was -2.59 °C; in assay [2], -3.59 °C.

As to `CCCCC/C=C/C=C1/C(=O)C=C[C@@H]1C/C=C\CCCC(=O)O`, the ΔTm is -4.89 °C in assay [1] and -1.14 °C in assay [2].

With `Cc1nccc(COC(=O)N2C[C@@H]3[C@@H](CNC(=O)c4ccc5[nH]nnc5c4)[C@@H]3C2)n1`, the shift in melting temperature (ΔTm) in assay [1] was -4.78 °C; in assay [2] it was 0.34 °C.

For the compound `CO[C@H]1C[C@@H]2CC[C@@H](C)[C@@](O)(O2)C(=O)C(=O)N2CCCC[C@H]2C(=O)O[C@H]([C@H](C)C[C@@H]2CC[C@@H](O)[C@H](OC)C2)CC(=O)[C@H](C)/C=C(\C)[C@@H](O)[C@@H](OC)C(=O)[C@H](C)C[C@H](C)/C=C/C=C/C=C/1C`, the shift in melting temperature (ΔTm) in assay [1] was -2.02 °C; in assay [2], -0.81 °C.

Take `C=C(F)C(=O)N1CCN(c2nc(OC[C@@H]3CCCN3C)nc3c2CCN(c2cccc4cccc(Cl)c24)C3)C[C@@H]1CC#N`: the ΔTm in assay [1] was 0.05 °C; in assay [2] it was -0.78 °C.

`CC(=O)c1c(C)c2cnc(Nc3ccc(N4CCN(CCOCCOCCOCCNC(=O)COc5cccc6c5C(=O)N(C5CCC(=O)NC5=O)C6=O)CC4)cn3)nc2n(C2CCCC2)c1=O` (centres undefined): the values for the ΔTm in assay [1] and in assay [2] were -1.51 °C and 0.27 °C, respectively.

Take `COc1cc(Nc2cnc(C#N)c(O[C@H](C)CN(C)C)n2)ncc1-c1cnn(C)c1`: the thermal shift (ΔTm) was -1.55 °C in assay [1] and -2.76 °C in assay [2].

Take `CCO[C@H](COc1ccc(C(F)(F)F)cc1)CSc1ccc(OCC(=O)O)c(C)c1`: the values for the shift in melting temperature (ΔTm) in assay [1] and in assay [2] were -2.72 °C and -3.26 °C, respectively.

Consider `COc1cccc(-c2c(C)c(Cc3c(F)cccc3C(F)(F)F)c3n(c2=O)[C@@H]([C@@H](N)c2ccccc2)CS3)c1F`, for which the ΔTm in assay [1] is -3.06 °C; in assay [2] it was 0.28 °C.

`Cc1csc(S(=O)(=O)N(CC(C)C)c2cc3c(cc2OCc2ccc(C(=O)O)cc2)CCC3)n1`: the ΔTm in assay [1] is -0.64 °C; in assay [2], -0.15 °C.

Regarding `O=C(CCCN1CCC(O)(c2ccc(Cl)cc2)CC1)c1ccc(F)cc1`, the ΔTm is -3.1 °C in assay [1] and -2.64 °C in assay [2].

For `O=C(O)CCCN1CCC[C@H]1COc1ccc(Oc2ccc(Cl)cc2)cc1`, the shift in melting temperature (ΔTm) in assay [1] is -2.86 °C; in assay [2], -0.92 °C.

For `Cc1[nH]nc(C(F)(F)F)c1Cc1sc2c(c1C(=O)N1C[C@](C)(O)CO1)c(=O)n(C)c(=O)n2C(C)C`, the ΔTm in assay [1] is -1.28 °C; in assay [2], -0.8 °C.

On to `CCOC(=O)C1Cc2ccccc2CN1C(=O)c1ccc(SC)s1` (centres undefined), for which the ΔTm was -2.7 °C in assay [1] and -3.41 °C in assay [2].

Consider `CN(C)C/C=C/C(=O)Nc1ccc(C(=O)Nc2cccc(Nc3ncc(Cl)c(-c4c[nH]c5ccccc45)n3)c2)cc1`, for which the thermal shift (ΔTm) in assay [1] is -2.3 °C; in assay [2] it was -1.56 °C.

As for `CCC(=O)N[C@@H]1CC[C@H](C(=O)N(C)c2ccc(-c3nc4ccccc4o3)cc2)C1`, the ΔTm in assay [1] is -0.34 °C; in assay [2], 0.25 °C.

The record behind these values is ChEMBL document CHEMBL5308504, “Tm Shift (DSF) assay results for EUbOPEN Chemogenomics Library” (2023).
